From the supplement of paper PMC9925115
Structures can show the parent of a compound that is named as a salt. ± gives the uncertainty stated by the source.

system: FLX1; assay: cell viability z-score within plate (CellTiter-Glo), mean of 3 biological replicates; higher = higher viability relative to plate (less growth inhibition); settings: 2 µM; time (hr): 120
Description: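 FLX1 fibrolamellar carcinoma cells (DNAJB1-PRKACA fusion), 600 cells/well in 384-well plates, treated with a Selleck kinase inhibitor library (L1200) at 2 uM for 5 days (120 hr); viability by CellTiter-Glo. A z-score was computed within each plate and averaged over three biological replicates.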

In order of falling “cell viability z-score within plate” value:
1. CCn1c2ccccc2c2cc(Nc3ccnc(NCCCN4CCOCC4)n3)ccc21  1.38 ± 0.26
2. O=C1NC(=O)C(c2cnc3ccccn23)=C1c1cn2c3c(cc(F)cc13)CN(C(=O)N1CCCCC1)CC2  1.17 ± 1.1
3. Cn1sc(=O)n(Cc2ccccc2)c1=O  1.12 ± 0.94
4. N=C(N)NC(=N)NCCc1ccccc1 [Phenformin HCl]  1.08 ± 0.3
5. CN1CC[C@H](c2c(O)cc(O)c3c(=O)cc(-c4ccccc4Cl)oc23)[C@H](O)C1 [Flavopiridol HCl]  0.894 ± 0.42
6. O=c1cc(N2CCOCC2)oc2c(-c3ccccc3)cccc12  0.828 ± 0.37
7. O=C(Nc1ccc(OC(F)(F)F)cc1)c1sccc1NCc1ccnc2ccccc12  0.792 ± 0.22
8. Cc1nc(NC(=O)N2CCC[C@H]2C(N)=O)sc1-c1ccnc(C(C)(C)C(F)(F)F)c1 [Alpelisib (BYL719)]  0.524 ± 0.28
9. CCOC(=O)c1cnc2ccc(-c3cncc(NS(=O)(=O)c4ccccc4)c3)cn12  0.507 ± 0.62
10. Oc1c2ccccc2c2c3c(cccc13)N=N2  0.48 ± 0.65
11. COC(=O)Nc1ccc(-c2nc(N3CCOCC3)c3cnn(C4CCN(C(=O)OC)CC4)c3n2)cc1  0.411 ± 0.44
12. CN1CCCN(C(=O)c2cccc(-c3ccc(/C=C4/C(=O)Nc5ccc(Cl)cc54)o3)c2)CC1  0.408 ± 0.47
13. O=C(Nc1cccc(Nc2ncc(Br)c(NCCc3cnc[nH]3)n2)c1)N1CCCC1  0.384 ± 0.1
14. Cc1c(NC(=O)c2ccc(C(C)(C)C)cc2)cccc1-c1cn(C)c(=O)c(Nc2ccc(C(=O)N3CCOCC3)cc2)n1  0.367 ± 0.26
15. Cc1cc(Nc2cc(N3CCN(C)CC3)nc(Sc3ccc(NC(=O)C4CC4)cc3)n2)n[nH]1 [Tozasertib (VX-680, MK-0457)]  0.324 ± 0.42
16. CC[C@H](CO)Nc1nc(NCc2ccccc2)c2ncn(C(C)C)c2n1 [Roscovitine (Seliciclib,CYC202)]  0.283 ± 0.3
17. CC[C@H](Nc1ncnc2[nH]cnc12)c1nc2cccc(F)c2c(=O)n1-c1ccccc1 [Idelalisib (CAL-101, GS-1101)]  0.166 ± 0.22
18. Cc1cc(C(=O)NOCCO)c(Nc2ccc(I)cc2F)n(C)c1=O  0.132 ± 0.35
19. Cc1ccc(F)c(NC(=O)Nc2ccc(-c3cccc4[nH]nc(N)c34)cc2)c1 [Linifanib (ABT-869)]  0.077 ± 0.57
20. CCc1cnn2c(NCc3ccc[n+]([O-])c3)cc(N3CCCC[C@H]3CCO)nc12  0.031 ± 0.76
21. Nc1cc(C(F)(F)F)c(-c2cc(N3CCOCC3)nc(N3CCOCC3)n2)cn1 [Buparlisib (BKM120, NVP-BKM120)]  -0.0175 ± 0.38
22. C=CC(=O)Nc1cccc(Oc2nc(Nc3ccc(N4CCN(C)CC4)cc3)ncc2Cl)c1  -0.0359 ± 0.21
23. NC1(c2ccc(-c3nc4ccn5c(=O)[nH]nc5c4cc3-c3ccccc3)cc2)CCC1  -0.0746 ± 0.54
24. CC(=O)Nc1nc(C)c(-c2ccc(Cl)c(S(=O)(=O)NCCO)c2)s1  -0.0789 ± 0.1
25. CN(C[C@@H]1COCCO1)S(=O)(=O)Nc1ccc2ccc3ncc(-c4cnn(C)c4)cc3c(=O)c2c1  -0.122 ± 0.42
26. CN(C)Cc1cccc(N/C(=C2\C(=O)Nc3cc(C(N)=O)ccc32)c2ccccc2)c1  -0.208 ± 0.31
27. N#C/C(=C(/N)Sc1ccc(N)cc1)c1ccccc1C(F)(F)F  -0.253 ± 0.36
28. COc1ccc(-c2nc(N3CCOCC3)c3sc(CN(C)c4ncc(C(=O)NO)cn4)cc3n2)cn1  -0.258 ± 0.92
29. Cc1ccc(Nc2nccc(N(C)c3ccc4c(C)n(C)nc4c3)n2)cc1S(N)(=O)=O [Pazopanib]  -0.34 ± 0.86
30. Nc1nccc(Oc2ccc(NC(=O)c3c[nH]cc(-c4ccc(F)cc4)c3=O)cc2F)c1Cl  -0.37 ± 0.32
31. NC1(Cc2ccc(Cl)cc2)CCN(c2ncnc3[nH]ccc23)CC1  -0.404 ± 1.4
32. CC(C)(C)c1cc(NC(=O)Nc2ccc(-c3cn4c(n3)sc3cc(OCCN5CCOCC5)ccc34)cc2)no1 [Quizartinib (AC220)]  -0.415 ± 0.29
33. O=C(Nc1cc(C(F)(F)F)cc(C(F)(F)F)c1)c1cc(Cl)ccc1O  -0.692 ± 0.5
34. COc1cc2c(Oc3ccc(NC(=O)C4(C(=O)Nc5ccc(F)cc5)CC4)cc3F)ccnc2cc1OCCCN1CCOCC1  -0.77 ± 2.3
35. S=C(NCc1ccc2c(c1)OCO2)N1CCN(c2ncnc3c2oc2ccccc23)CC1 [Amuvatinib (MP-470)]  -0.826 ± 0.77
36. O=C1NC(=O)/C(=C/c2ccc3c(c2)OC(F)(F)O3)S1  -0.962 ± 0.62
37. O=C1c2ccc(Nc3ccc(F)cc3F)cc2CCc2ccc(OC[C@H](O)CO)cc21 [Skepinone-L]  -1.21 ± 0.79
38. Cc1ccc(NC(=O)c2ccc(CN3CCN(C)CC3)cc2)cc1Nc1nc(-c2cccnc2)cs1 [Masitinib (AB1010)]  -1.52 ± 1.2
39. Cc1ccc(NC(=O)c2cccc(C(C)(C)C#N)c2)cc1Nc1ccc2ncn(C)c(=O)c2c1  -1.84 ± 0.14
40. N#CCNC(=O)c1ccc(-c2ccnc(Nc3ccc(N4CCOCC4)cc3)n2)cc1 [Momelotinib (CYT387)]  -1.97 ± 1
